CASP6 VEID inh = caspase-6 (human) enzyme inhibition; purified caspase-6, Z-VEID-R110 cleavage fluorescence; inhibition, % at 12.5 µM; hit rate 0.53% among 350,000;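 active means mean inhibition across replicates at least about 35%, with every replicate also reaching that limit, limit read from the data; inconclusive means only one of the two criteria met; inactive means neither criterion met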;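 further: 0% = median of neutral control wells and 100% = no fluorescence left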
Target sequence (P55212 24-179 limits assumed): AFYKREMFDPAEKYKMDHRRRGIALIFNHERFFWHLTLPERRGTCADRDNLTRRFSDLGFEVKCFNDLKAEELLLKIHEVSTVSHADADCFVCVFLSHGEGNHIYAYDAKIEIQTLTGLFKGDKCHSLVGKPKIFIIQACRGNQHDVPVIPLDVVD
Target sequence (P55212 194-293 limits assumed): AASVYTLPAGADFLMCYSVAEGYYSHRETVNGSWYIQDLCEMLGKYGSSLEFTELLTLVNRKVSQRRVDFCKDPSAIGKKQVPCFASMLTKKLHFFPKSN
Glyco luc inh = N-linked glycosylation inhibition; reporter increase, % at 12.5 µM; D54 ERlucT glycosylation luciferase reporter, 24 h; percent of 100 nM tunicamycin response; hit rate 0.23% among 360,000; AID 588692;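 active means mean luciferase reporter signal, scaled so untreated is 0 and the glycosylation-blocking control 100, at or above a set limit in every replicate; inconclusive means mean reaches the limit but not every replicate does; inactive means mean below the limit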;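 further: luciferase carries N-glycosylation sites so blocking glycosylation raises the light; 0% = median of neutral control wells and 100% = median of 100 nM tunicamycin wells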
RAD52 anneal inh = blocks human RAD52 DNA annealing; recombinant RAD52 DNA annealing, FRET fluorescence; inhibition, % at 18.7 µM; hit rate 0.46% among 360,000;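 active means every replicate showing at least 50% inhibition; inconclusive means mean inhibition at least 50% but not in every replicate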
RAD54 branch = RAD54 (human) branch migration inhibition. Q92698. RAD54 Holliday junction branch migration, FAM/BHQ fluorescence. inhibition, % at 10.4 µM. hit rate 0.14% among 360,000;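 active means mean normalized replicate activity at least 40 and at least half of replicates scoring 40 or more; inconclusive means only one of the two criteria met; inactive means mean below 40 and under half of replicates reaching 40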;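 further: 0% = median of neutral control wells and 100% = median of positive control wells; inhibitors cause a drop in the FAM fluorescence signal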
AF4-AF9 inh = MLL-AF4/AF9 protein interaction inhibition; AID 651704; inhibition, % at 10 µM; AlphaScreen, biotin-AF4 peptide binding to FLAG-AF9; P42568; hit rate 0.47% among 350,000;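 active means every replicate reaching a set inhibition limit, whatever the replicate mean, cut at about 25% in these data; inconclusive means mean inhibition reaches that limit but some replicates miss it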;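 further: 0% = plate neutral control median and 100% = total signal loss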
RAD52 DNA ctr = counter-screen for RAD52 inhibitors: DNA binding compounds; shares compounds with RAD52 anneal inh; Salmon sperm DNA/acridine orange FP displacement; AC50, µM; hit rate 8% among 1,000;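 active means fitted half-maximal concentration for signal loss at or below twice the highest dose tested, in every separate run, actives reach about 64 µM in these data; inconclusive means runs disagree, or flat partial signal loss, or poor fit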
Active calls of the source: *; i = inactive; ? = inconclusive; . = no result shown. Sampled rows, rich in hits. Any-hit rate of the full collection: about 1.2%.

SMILES	CASP6 VEID inh	Glyco luc inh	RAD52 anneal inh	RAD54 branch	AF4-AF9 inh	RAD52 DNA ctr
CCCCCCCCCCCCCCCC(O)C[N+](C)(C)CCO (centres undefined)	-177	-10	80*	.	3	35µM*
Nc1ccc2nc[nH]c2c1	24	9	85*	.	14	i
COc1cccc(S(=O)(=O)N(C)C[C@@H]2Oc3ncc(C#CC(C)C)cc3C(=O)N([C@H](C)CO)C[C@H]2C)c1	5	.	19	4	3	.
NC[C@H](O)c1ccc(O)c(O)c1	79*	0	70*	-5	-2	i
Cc1cc(/C=N/NC(N)=S)c(C)n1-c1ccc(Br)cc1	-4	-7	-5	.	6	.
O=C(C[C@H]1CC[C@@H](NC(=O)Nc2cc(F)ccc2F)[C@@H](CO)O1)Nc1ccccc1	-1	.	6	-10	6	.
FC(F)(F)c1cc(CCN2CCNC[C@H]2Cc2cccc3ccccc23)cc(C(F)(F)F)c1	10	-2	60*	16	4	i
Cc1noc(C)c1S(=O)(=O)Nc1cccc2c1O[C@H](CN(C)C)[C@H](C)CN([C@H](C)CO)C2=O	3	.	-1	0	-1	.
CSc1ccc2c(c1)C(N1CCN(C)CC1)Cc1ccccc1S2 (centres undefined)	3	2	52*	19	19	i
CCN(Cc1ccccc1)S(=O)(=O)c1ccc(C(=O)N(CCCN(C)C)c2nc3cc(OC)ccc3s2)cc1	-6	-7	59*	.	21	i
CCCC(=O)Nc1ccc2c(c1)C(=O)N(C)[C@@H]1CC[C@@H](CC(=O)NC3CCCC3)O[C@H]1CO2	1	.	-24	5	-2	.
Cc1cc(C)cc(NC(=S)NCc2cccn2C)c1	4	-3	65*	.	13	i
O=C(CN1CCCCC1)Nc1ccc(N2CCCCCC2)cc1	-18	-5	62*	.	31*	i
O=C(Nc1ccccc1[N+](=O)[O-])c1cc(S(=O)(=O)N2CCOCC2)cs1	-4	-1	-14	4	4	.
C[C@@H]1CN([C@H](C)CO)C(=O)c2cc(NS(=O)(=O)c3ccc(F)cc3)ccc2O[C@H]1CN(C)S(=O)(=O)c1cn(C)cn1	1	.	2	.	-3	.
COc1ccc(/C=N/Nc2nc(-c3cccc(S(=O)(=O)N4CCCC4)c3)cs2)c(OC)c1	-1	-8	96*	.	10	i
CC(C)NC(=O)N(C)C[C@@H]1Oc2ccc(NC(=O)Cc3cn(C)c4ccccc34)cc2C(=O)N([C@H](C)CO)C[C@@H]1C	4	.	20	10	-10	.
CC(C)N1CCc2c(sc(NC(=O)c3nc4ccccc4s3)c2C(N)=O)C1	1	-7	68*	.	4	i
OCCN1CCN(CC/C=C2/c3ccccc3CSc3ccccc32)CC1	-2	-2	18	-6	12	.
NCc1ccc(OCCCN2CCC(C(O)(C3=CCCC3)c3ccccc3)CC2)cc1 (centres undefined)	-4	.	67*	.	.	i
CC[C@H](C)[C@@H](C(=O)NCCCCCCCCCCC(=O)N1CCNCC1)n1cc(CCCCN=C(N)N)nn1	-18	2	35	10	15	.
CCCN(C(=O)c1cccc(S(=O)(=O)N2CCN(Cc3ccccc3)CC2)c1)C1CCS(=O)(=O)C1 (centres undefined)	-155	-2	-2	-9	6	.
O=C(Nc1ccc2oc(-c3cccnc3)nc2c1)c1cccnc1	.	0	.	0	.	.
CN1CCN(c2nc(-c3ccc(Cl)s3)cs2)CC1	-7	-2	51*	.	14	i
COc1ccc(-c2c(-c3ccccc3)c(C(=O)C(=O)NCCCN(C)C)n3ccc4cc(OC)c(OC)cc4c23)cc1OC	-48	-8	94*	81*	38*	i
COc1ccc2sc(N(CCCN(C)C)C(=O)c3ccc(S(=O)(=O)N4CCCc5ccccc54)cc3)nc2c1	-12	-8	77*	2	31*	i
CN(C)CCOc1ccc2c(c1)C(=O)C(=Cc1ncc([N+](=O)[O-])n1C)C2	-27	-19	88*	62*	1	i
O=C(Cn1cncn1)NCCC(c1ccccc1)c1ccccc1	-2	1	-8	-7	2	.

Compound activity deposited in PubChem by Broad Institute.
